# BRCA1 expr act – qHTS Assay to Identify Small Molecule Activators of BRCA1 Expression | MCF7-BRCA1-FFLuc reporter, luminescence, 48 h; response scale: scaled: vehicle 0%, 10 µM genistein 100% | Potency, µM (titrated, usually from 46.1 µM), inactives show top-dose activation, hits mostly activators | 380,000 tested, 1.1% active | AID 624202, 2012; further: potency means the concentration at half of the fitted maximal effect; nearly all actives have a fitted effect of over 80% in size
#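 48 h compound treatment of MCF7-BRCA1-FFLuc cells (phenol-red free MEM, 37 °C), then 15 min with luciferase substrate and luminescence imaging.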
# IL2 activator – qHTS of IL-2 Activators | AID 652025, 2013 | 360,000 tested, 0.065% active | activation, % (series mostly up to about 46 µM) | IL-2 activation reporter assay, cell-based qHTS; stimulated with anti-CD3/CD4/CD28 beads; in transgenic mouse T cells; in the data active means activation above about 50%; inconclusive means mostly about 30% to 49%; further: 0% is about no effect
#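 Screening format: compound pinned onto unstimulated transgenic mouse T cells, 60 min incubation, then anti-CD3/anti-CD4/anti-CD28 bead stimulation for 18 hours at 37 degrees C, followed by EGFP and DsRed detection.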
# Nrf2 activator – qHTS of Nrf2 Activators | AREc32 ARE-luciferase reporter (MCF7-derived line), luminescence, 24 h | 410,000 tested, 0.31% active | AID 624171, 2012 | Potency, µM (top dose mostly 46.1 µM), inactives show top-dose activation, usual class: activators; further: potency means the concentration at half of the fitted maximal effect; % of control where 0% means no effect; nearly all actives have a fitted effect of over 65% in size
#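 Cells of the AREc32 ARE-luciferase line are plated in OPTI-MEM containing 5% FBS and left overnight at 37 deg C. Compounds are pinned in, incubation continues 24 hr, and firefly luciferase signal is then measured.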
# ELG1 repair inh – qHTS screen for small molecules that inhibit ELG1-dependent DNA repair in human embryonic kidney (HEK293T) cells expressing luciferase-tagged ELG1; AID 504467, 2011; Potency, µM (doses to about 46.1 µM), without a hit: at the highest dose activity change, negative = inhibition, actives largely listed as inhibitors; HEK293T ELG1-luciferase reporter, luminescence, 16 h; DNA damage induced by 5-fluorouridine; 330,000 tested, 2.3% active; further: potency means the concentration at half of the fitted maximal effect; on the % scale 0 is the no-effect control and ±100 the full control effect; nearly all actives have a fitted effect of over 55% in size
#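 DMSO vehicle served as the neutral condition. Each well held 2,000 cells given 5-fluorouridine plus compound; after 16 hr at 37 °C/5% CO2, ONE-Glo was added and luciferase measured 30 min later.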
# * = called active by the depositor; u = inconclusive; x = no result shown; ! = a repeat was not active. Most compounds without a hit are left out; they make up all but 3.1% or so of the library. Unless noted, the call rests on the fitted dose curve; in most records, active means well fitted curve in the direction sought with a large enough effect; inconclusive means small, poorly fitted or top-dose-only effect, or another doubt; inactive means no such curve, though single readings can be large; an effect the other way counts as inactive or inconclusive.
SMILES,BRCA1 expr act,IL2 activator,Nrf2 activator,ELG1 repair inh
CCOc1cc(C(=S)N2CCCC2)ccc1OC,-10%,-3,0%,-5%
Cc1ccc2c(CNCc3ccco3)cc(=O)oc2c1,7.9µM*,-1,3%,u
COC(=O)c1sc2nc3c(cc2c1N)COC(C)(C)C3,4.5µM*,-1,1%,u
Cc1cc(C)cc(NC(=O)C(=O)NCC(c2ccc3c(c2)OCO3)N2CCN(C)CC2)c1 (stereo unspecified),x,x,1%,x
O=C(COc1cccc(Cl)c1)N1CCC(c2nc3ccccc3s2)CC1,x,x,4%,x
CCCn1c2ccccc2c2cnn(CC(=O)N(Cc3ccccc3)C(C)C)c(=O)c21,x,x,5%,x
Cc1nc(SCc2cccc(F)c2)c2oc3ccccc3c2n1,-22%,-2,0%,21µM*
COc1ccc(/C=N\NC(=O)c2cccc([N+](=O)[O-])c2)cc1Cn1cc([N+](=O)[O-])cn1,x,x,x,15µM*
Cc1ccc([N+](=O)[O-])cc1S(=O)(=O)Nc1ccc(O)c(Sc2ncn[nH]2)c1,0%,1,0%,2%
CCOC(=O)C1=C(CN2CCN(c3ccccc3F)CC2)NC(=O)NC1c1ccc(OC)cc1 (stereo unspecified),x,x,0%,x
c1ccc(N=c2nc(-c3ccccc3)n(-c3ccccc3)s2)cc1,-41%,x,x,x
CCOC(=O)C1CCCN(C(=O)CC(C)c2ccccc2)C1 (stereo unspecified),13µM*,-2,0%,u
Nc1c(C(=O)N2CCCCC2)sc2nc3c(cc12)CCCC3,5.6µM*,0,1%,u
CC1CN(C(=O)N2CCC(C(=O)NCCCc3ccccc3)CC2)c2ccccc2O1 (stereo unspecified),x,x,1%,x
O=C(CSc1nc(=O)n2cc(Cl)ccc2n1)Nc1ccc2c(c1)OCCO2,-18%,-1,2%,20%
c1ccc(-c2nc(-c3ccc(-c4ccon4)s3)no2)cc1,93%,1,10%,u
O=C(Cn1cnc2ccccc2c1=O)c1ccc(Cl)cc1,8.9µM*,3,6%,u
CCOC(=O)c1ccc(-c2ccc(/C=N/NC(=O)Cc3nnc(N)s3)o2)cc1,2.2µM*,1,3%,u
CN1CCN(C(=O)C[C@@H]2CC[C@@H]3[C@H](COC[C@@H](O)CN3Cc3cccc(Cl)c3)O2)CC1,x,0,x,x
Cn1c(NCc2ccc(Cl)cc2)nc2ccccc21,4.5µM*,-1,4%,u
CSc1cccc(NC(=O)C2CCCN(S(=O)(=O)c3ccc(F)cc3)C2)c1 (stereo unspecified),-18%,2,0%,21µM*
CC(=O)c1ccc(N=Cc2c(O)n(-c3cc(Cl)ccc3N3CCOCC3)c(=O)c3ccccc23)cc1,-44%,0,0%,7.3µM*
CC(C)(C)c1ccc(C(=O)NC(=S)N2CCOCC2)cc1,10µM*,-1,3%,u
Cc1occc1C(=O)Nc1nnc(-c2cccs2)s1,59%,2,11µM*,u
CC1CCCCN1c1cc2c(cc1F)c(=O)c(S(=O)(=O)c1ccccc1)cn2Cc1ccccc1 (stereo unspecified),x,x,0%,x
SMILES,BRCA1 expr act,IL2 activator,Nrf2 activator,ELG1 repair inh
O=C(CCCn1c(=S)[nH]c2cc3c(cc2c1=O)OCO3)N1CCN(C2CCCCC2)CC1,-1%,0,0%,-1%
COc1ccc2[nH]c3c(=O)n(Cc4ccc(C(=O)N5CCC(C(N)=O)CC5)cc4)c(=S)[nH]c3c2c1,-2%,0,0%,8.2µM*
COc1cccc(CSc2nc(-c3ccccc3OC)nc3c2Cc2c(CO)cnc(C)c2O3)c1,x,x,3%,x
O=C(Nc1ccc(F)cc1)C1CCN(c2ncnc3c2nc2n3CCCCC2)CC1,13%,-1,0%,u
Cc1ccc(O)c(C(=O)c2cnn(C(=O)Cc3csc(C)n3)c2)c1,36%,2,3%,16µM*
N/C(=N\OC(=O)COc1ccc2ccccc2c1Br)c1ccccn1,10µM*,-2,-1%,u
CC(Sc1nnc2ccccn12)C(=O)Nc1ncc(Cl)cc1Cl (stereo unspecified),80%,-1,2%,u
COc1cc(Cl)c(C)cc1NC(=O)CC(c1ccc(F)cc1)N1Cc2ccccc2C1=O (stereo unspecified),x,x,-1%,x
O=C(c1cc(-c2ccccc2)on1)N1CCN(C(=O)c2ccco2)CC1,44%,-1,0%,u
Cc1ccc(Cl)cc1N1CCN(C(=O)CSc2nnc3n2C(C)(C)Cc2ccccc2-3)CC1,-83%,-2,0%,12µM*

# Source: PubChem
